# Screens: PubChem, National Center for Advancing Translational Sciences (NCATS)
# ALDH1A1 inh = blocks purified human ALDH1A1 activity; P00352; Purified ALDH1A1, NADH fluorescence, propionaldehyde substrate; Potency, µM (titrated, usually from 75.3 µM), without a hit: at the top dose activity, negative = inhibition, hits mostly inhibitors; actives 7.3% (n = 220,000); AID 1030;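 note: potency is the fitted concentration of half-maximal effect; plate controls were no enzyme wells and a reference inhibitor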
# Target sequence (P00352 whole entry, looked up): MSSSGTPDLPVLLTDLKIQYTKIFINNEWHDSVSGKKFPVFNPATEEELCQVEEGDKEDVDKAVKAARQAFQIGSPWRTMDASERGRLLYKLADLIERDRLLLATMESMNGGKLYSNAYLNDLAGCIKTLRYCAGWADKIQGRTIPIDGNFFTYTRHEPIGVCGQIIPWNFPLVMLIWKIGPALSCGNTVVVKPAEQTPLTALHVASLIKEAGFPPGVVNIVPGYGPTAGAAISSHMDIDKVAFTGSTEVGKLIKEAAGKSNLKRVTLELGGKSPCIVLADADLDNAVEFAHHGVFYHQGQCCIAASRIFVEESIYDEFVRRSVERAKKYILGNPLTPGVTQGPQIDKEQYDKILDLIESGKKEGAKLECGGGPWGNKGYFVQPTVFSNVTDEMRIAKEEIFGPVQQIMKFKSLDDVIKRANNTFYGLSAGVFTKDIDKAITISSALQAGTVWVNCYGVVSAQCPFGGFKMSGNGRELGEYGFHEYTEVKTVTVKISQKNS
# IMPase inh = IMPase inhibition in cells; inhibition (IP1 accumulation), % at 46.1 µM; AID 901; 120,000 tested, under 10 active; CHO-M1 cells, IP1 accumulation, HTRF TR-FRET ratio; P97697; active = well fitted curve in the direction sought with a large enough effect in the signal ratio, not every such curve was filed as active; inconclusive = small, poorly fitted or top-dose-only effect, or a change in a side signal; inactive = no such curve, though single readings can be large or run the other way; the % refers to the signal ratio;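 note: cells stimulated with carbachol in lithium chloride buffer; plate controls were DMSO basal wells for no effect and reference inhibitor wells for full effect; higher means more IMPase inhibition seen as more IP1 and lower FRET ratio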
# Target sequence (P97697 whole entry, looked up): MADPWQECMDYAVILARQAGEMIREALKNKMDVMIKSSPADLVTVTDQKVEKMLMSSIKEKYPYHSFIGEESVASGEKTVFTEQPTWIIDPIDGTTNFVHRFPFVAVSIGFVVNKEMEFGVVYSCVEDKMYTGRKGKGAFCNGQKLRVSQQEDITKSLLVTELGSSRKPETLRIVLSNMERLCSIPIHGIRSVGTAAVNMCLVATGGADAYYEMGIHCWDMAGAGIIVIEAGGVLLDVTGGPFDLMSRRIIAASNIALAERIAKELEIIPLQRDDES
#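 In this qHTS, compounds (final up to 46 uM) act on CHO-M1 cells that are then activated through the M1 receptor with carbachol, in pH 7.4 buffer containing 50 mM LiCl, for 30 min. IP1 accumulation is quantified by the IP-One immunoassay.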
# IMPase Li inh = membrane-permeable IMPase blocker, potentiated with lithium; CHO-M1 cells, IP1 TR-FRET (IP-One), carbachol + lithium; Potency, µM (doses to about 59.4 µM), without a hit: at the highest dose activity, negative = IMPase inhibition, hits mostly inhibitors; actives 0.35% (n = 210,000); AID 1457; active = well fitted inhibition curve with a large enough effect; inconclusive = small, poorly fitted or top-dose-only effect; inactive = no such curve, though single readings can be large or run the other way;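 note: IP1 builds up when IMPase is blocked and the TR-FRET signal falls; potency is the fitted concentration of half-maximal effect; plate controls were basal vehicle for no effect and high inhibitor control for full effect; nearly all actives have a fitted effect of over 50% in size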
#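 Concentration–response in CHO-M1 cells, lithium-potentiated; 30 min at 37C. IP1 detected by competitive TR-FRET after 10 min lysis at RT. Hill-fitted AC50.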
# PNC assembly inh = perinucleolar compartment assembly inhibition; PC3M PTB-GFP, PNC prevalence imaging, 16 h; active compounds read low; activity change (PNC), negative = inhibition, % at 10 µM; actives 3.1% (n = 140,000); AID 2417;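 active = readout at or below -70, meaning at least 70% loss of cells showing the perinucleolar compartment, a nuclear body marking cancer cells; inconclusive = readout between -30 and a set limit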;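 note: plate controls were DMSO wells for no effect and camptothecin positive control wells for full effect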
#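 PC3M cells stably expressing PTB-GFP, 750–1000 cells/well, treated 16 h at 37 °C with compound (23 nl of library stock), in duplicate. After paraformaldehyde fixation and Hoechst stain, imaged at 20x; PNC prevalence scored by image analysis.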
# HPGD inh = HPGD (human) dehydrogenase inhibition | P15428 | purified HPGD, NADH fluorescence kinetic, PGE2 substrate | Potency, µM, for the others: at the highest dose activity change, negative = inhibition, usual class: inhibitors | actives 4.3% (n = 150,000) | AID 894; note: potency is the fitted concentration of half-maximal effect
#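 20 nM HPGD preincubated 15 min at room temperature with compound in 50 mM Tris-HCl pH 8, 0.01% Tween 20. Started with 1 mM NAD+ and 30 uM prostaglandin E2; NADH fluorescence (360/450 nm) read 5 times over 30-s intervals, last minus first.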
# Starred values were filed as active, the others as inactive; ? = inconclusive; · = not tested or not shown; ! = not active in a repeat; [ ] = dose if it differs, or a comment. This is a sample that favours compounds with a hit; in the whole collection about 11% have one here. Unless noted, calls come from the whole dose curve; as a rule, active = well fitted inhibition curve with a large enough effect (not every such curve was filed as active); inconclusive = small, poorly fitted or top-dose-only effect, or another doubt; inactive = no such curve, though single readings can be large or run the other way. Unless noted, % is set by controls: 0 for no effect and ±100 for the full control effect.
SMILES,ALDH1A1 inh,IMPase inh,IMPase Li inh,PNC assembly inh,HPGD inh
CCCSC1=C(C#N)C(c2cc(OC)ccc2OC)CC(=O)N1 (centres undefined),-3%,-14,4%,16,22µM*
COc1ccccc1NC(C)C(=O)N/N=C/c1ccccc1OCc1cccc(Br)c1 (centres undefined),2%,·,4%,24,-5%
CCOC(=O)c1c(C)[nH]c2ccc3c(c12)CN1CCc2cc(OC)ccc2[C@@H]1O3,-2%,10,20%,·,-10%
S=c1[nH]nc(-c2ccc3ccccc3n2)n1-c1ccc2ncccc2c1,-16%,·,-3%,-15,13µM*
O=C1N2CCSC2=NC1(Nc1ccccn1)C(F)(F)F (centres undefined),0%,1,-11%[38.3 µM],-12,-6%
Clc1ccc(-n2ncc3c(NCc4ccco4)ncnc32)cc1,7%,-3,11%[38.3 µM],8,-5%
O=C(N1CCN(Cc2ccccc2)CC1)C12CC3CC(CC(C3)C1)C2,6.3µM*,-2,6%,27,-3%
CC1(C)Cc2nc3sc4c(=O)[nH]cnc4c3cc2CS1,14µM*,-3,14%[38.3 µM],-15,?
S=C(c1c[nH]c2ccccc12)N1CCOCC1,20µM*,·,1%,·,·
Cc1ccccc1CN1C(=O)C(O)(CC(=O)c2cccc(Br)c2)c2ccccc21 (centres undefined),·,5,·,·,·
C[N+]1(C)CC(O)[C@H](C(=O)[O-])C1 (some centres undefined),-14%,·,2%,·,-4%
O=C(CN1C(=O)CCC1=O)Nc1nc(-c2ccc(Oc3ccccc3)cc2)cs1,-5%,-12,-1%,-12,18µM*
CCOC(=O)C1CCCN(C(=O)c2ccc(C)cc2O)C1 (centres undefined),?,5,18%[38.3 µM],-22,14µM*
COc1ccc(OC)c(NS(=O)(=O)c2ccc(SC)cc2)c1,18µM*,-4[0.369 µM],-7%,29,-1%
CC1(C)CC(=O)C2=C(C1)OC(N)=C(C#N)C2c1ccc[nH]1 (centres undefined),-10%,·,5%,·,·
CCN(CC)COC(=S)S,2.8µM*,·,4%,·,3.2µM*
O=C(Oc1cccc(Nc2ncnc3ccccc23)c1)c1ccccc1Cl,-1%,14,20%,?,?
CCN(CC)c1cnn(C/C(=N\OC)c2ccc(Cl)cc2)c(=O)c1Br,-7%,11,37%[38.3 µM],2,-12%
CC1(C)CC(N(Cc2ccco2)C(=O)Cc2ccccc2)CCO1 (centres undefined),1%,2,-5%[38.3 µM],-10,-7%
CCOC(=O)C1CCCN(C(=O)c2ccc(CNc3c(N4CCC(C)CC4)c(=O)c3=O)cc2)C1 (centres undefined),?,-6,26%[38.3 µM],9,10µM*
COc1cc(NC(=O)c2cc(-c3ccco3)on2)c(OC)cc1Cl,?,6,11µM*,-26,?
N#CCCN1CCN(C(=S)c2ccc(-c3ccc(Cl)cc3)o2)CC1,4.5µM*,4,-13%[38.3 µM],?,20µM*
O=C(COc1ccccc1)NCCSCc1ccco1,?,0,2%,?,22µM*
COc1ccc(N2CCN(CCCNC(=O)c3nnc(Cc4ccccc4Cl)o3)CC2)cc1,·,10,·,·,·
CCOC(=O)c1c(C)c(C(=O)N2CCCCCC2)c(C)n1C,0%,5,-11%[38.3 µM],13,16µM*
SMILES,ALDH1A1 inh,IMPase inh,IMPase Li inh,PNC assembly inh,HPGD inh
CC(=O)OC1CC(OC(C)=O)[C@]2(C)C(CC(=O)[C@]3(C)C2CC[C@@]2(C)C(C(=O)O)OC(=O)C4OC423)C1(C)C (some centres undefined),0%,·,0%,·,-5%
COc1ccc(C2C(C#N)=C(N)OC3=C2C(=O)CC(C)(C)C3)cc1 (centres undefined),4.5µM*,·,5%,·,·
COc1ccc(NC(=O)c2sc3nc(C)c(C(=O)Nc4ccc(C)cc4C)c(-c4ccc(C)o4)c3c2N)cc1,·,3,·,·,·
CCCN(CCC)C1=CC(=[N+]2CCCC2)CC(C)(C)C1,3%,·,23%,?,-21%
Cc1cccc(NC(=O)c2cc(NC(=O)C3CC=CCC3C(=O)O)ccc2N2CCOCC2)c1 (centres undefined),3.2µM*,-7,22%[38.3 µM],?,-3%
CCc1cc2cc(C)c(C)cc2nc1SCC(=O)NNC(=O)c1ccco1,?,5,?,-25,-14%
CC(C)CN1C(=O)CC(Sc2ccccc2C(=O)O)C1=O (centres undefined),18µM*,-5,16%[38.3 µM],?,-4%
Cc1cc(C)cc(OC2CCCCC2NS(=O)(=O)c2ccccc2)c1 (centres undefined),13µM*,·,11%,?,-15%
COc1cc(C(=O)NC(c2ccccc2)c2ccccc2)cc(Cl)c1OC,2µM*,-1,0%,?,-2%
Cn1c(-c2sccc2OCc2ccc(Cl)cc2Cl)n[nH]c1=S,32µM*,·,-3%,·,·
Cc1csc(NC(=O)C(F)(F)F)n1,2%,·,-4%,11,-10%
O=c1[nH]c2cc([N+](=O)[O-])c([N+](=O)[O-])cc2[nH]c1=O,1%,-8,-11%,·,32µM*!
O=C(CCN1C(=O)c2ccccc2S1(=O)=O)NCc1ccco1,-4%,-4,12%[38.3 µM],-27,-16%
CC(=O)Oc1ccc(N2C(=O)C3C(C2=O)C2(C)C=CC3(C)O2)cc1 (centres undefined),0.63µM*,-5,20%[38.3 µM],27,13µM*
CC(=O)C1=C(O)C(=O)N(CCCn2ccnc2)C1c1ccc(C)cc1 (centres undefined),-10%,-3,-8%[38.3 µM],7,-22%
Cc1ccc(S(=O)(=O)/N=S(\C)CC2CC2(Cl)Cl)cc1 (centres undefined),10µM*,-8,14%[38.3 µM],-18,-12%
C/C(=N/Nc1ccc(C)cc1)C1(C)N(O)C(C)(C)C(c2ccco2)=[N+]1[O-] (centres undefined),25µM*,·,8%,·,·
O=C(c1ccncc1)N1CCC2(CCCN(c3cccc(-c4ccccc4)c3)C2)CC1,-9%,·,15%,·,-17%
O=S(=O)(NCc1cc(-c2ccc(Cl)cc2)no1)c1ccccc1,9%,-4,-2%[38.3 µM],-11,-3%
CCOC(=O)C(C)Sc1nc2c(c(=O)[nH]c(=O)n2C)n1C/C=C(/C)Cl (centres undefined),7.1µM*,-2,8%[38.3 µM],14,22µM*
N#C/C(=C(/O)CSc1ccccn1)c1nc2ccccc2s1,8.9µM*,·,2%,·,·
Cc1cccc(C2(c3cccc(C)c3)CC2C(=O)Nc2ccc([N+](=O)[O-])cc2O)c1 (centres undefined),-4%,·,20%,-15,18µM*
CC(C)(/C=N/NC(=O)CSCc1ccc(Cl)cc1)CCC#N,?,·,-6%,·,·
COc1cc(/C=N/NC(=S)NC2CC3CCC2C3)ccc1O (centres undefined),18µM*,·,·,·,·
CC1(C)CC(=O)c2cnc(NCC3CCCO3)nc2C1 (centres undefined),?,-1,29%[38.3 µM],?,22µM*
O=C(COc1ccccc1)NC(=S)Nc1ccc2c3c(cccc13)CC2,?,?,?,-7,-7%
CC#CCN1c2ccccc2[C@]23C[C@@H](C(=O)OC)N(S(=O)(=O)c4cccs4)C2=NC(C(=O)OC)=C(C(=O)OC)[C@H]13,4%[13.5 µM],·,1%,·,1%
